# Experimental data from PubChem BioAssay.
# A number with no mark means an inactive call. This is one part of the list. Activity calls are given as the source filed them. Rule as the data show it, unless noted: active = inhibition above about 25%; inactive = the rest.
# What was measured:
# [1] = biological target: Nuclear receptor coactivator 1 (Homo sapiens) (UniProt Q15788); assay: NCOA1 GAL4-fusion reporter inhibition – cell-based, luminescence, quadruplicate, confirmation (AID 588820;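 active = mean inhibition above 46.68%, the untreated control wells mean plus 3 SD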;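 also: 0% = DMSO wells and 100% = gossypol 36 µM treated wells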); conditions: HEK293 GAL4-SRC1 luciferase reporter, at 3.6 µM, active compounds read high
# [2] = repression of VP16-driven luciferase reporter – cell-based, luminescence, high throughput, counter-screen for SRC1 inhibitor project (AID 588824); conditions: cell-based VP16 transactivation luciferase luminescence; at 3.6 µM; active compounds read high
# [3] = biological target: Photoreceptor-specific nuclear receptor (Homo sapiens) (UniProt Q9Y5X4); assay: retest of NR2E3-NCOR disrupting agonists – cell-based, luminescence, CHO-S two-hybrid, confirmation (AID 624378;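 active = average inhibition above a cutoff equal to the mean inhibition of all tested compounds plus one SD, cut at about 70% in these data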;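 also: 0% = DMSO in NR2E3 cells and 100% = DMSO in cells lacking NR2E3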); conditions: CHO-S mammalian two-hybrid NR2E3-NCOR, luciferase luminescence; at 3.98 µM; active compounds read high
# [4] = nonselective effects on VP16 transactivation – cell-based, luminescence, CHO-S, high throughput, counter-screen for NR2E3 agonist project, confirmation (AID 624379;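 active = mean inhibition above a cutoff equal to the average over all tested compounds plus one standard deviation, cut at about 70% in these data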;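 also: 0% = DMSO with VP16-transfected cells and 100% = DMSO with cells lacking VP16; higher means less reporter light so more repression of VP16 activity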); conditions: CHO-S GAL4-VP16 luciferase reporter, at 3.98 µM, active compounds read high
# [5] = VP16-driven transactivation reporter suppression – cell-based, luminescence, HEK293, counter-screen for COUP-TFII antagonist project (AID 687007; in the data active = inhibition above about 13%); conditions: HEK293 Gal4-VP16 luciferase reporter, at 8.5 µM, active compounds read high
# [6] = biological target: COUP transcription factor 2 (Homo sapiens) (UniProt P24468); assay: retest of COUP-TFII reporter suppressors – cell-based, luciferase reporter, HEK293, triplicate, confirmation (AID 687008;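 active = mean inhibition over three repeats above a set limit taken from the earlier primary screen, cut at about 38% in these data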;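 also: 100% = cells given the luciferase reporter alone without the COUP-TF2 vector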); conditions: HEK293 NGFI-A luciferase reporter, luminescence; at 8.5 µM; active compounds read high
# [7] = StAR promoter reporter inhibitors, counter-screen for LRH-1 inverse agonist project, cell-based, luminescence, high throughput (AID 651611; in the data active = inhibition above about 28%); conditions: StAR promoter luciferase reporter counterscreen, at 3.6 µM, active compounds read high
# [8] = biological target: Nuclear receptor subfamily 5 group A member 2 (Homo sapiens) (UniProt O00482); assay: NR5A2 activity suppression in reporter cells – cell-based, luminescence, confirmation (AID 651613; in the data active = inhibition above about 42%;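 also: HEK293T cells co-transfected with LRH-1 and StAR promoter luciferase reporter; 0% = vehicle wells and 100% = parental cells lacking receptor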); conditions: cell-based LRH-1 luciferase reporter, inverse agonism; at 3.6 µM; active compounds read high
# [9] = biological target: Steroidogenic factor 1 (Homo sapiens) (UniProt Q13285); assay: inverse agonism at SF1 nuclear receptor – cell-based, luminescence, high throughput, counter-screen for LRH-1 inverse agonist project (AID 651614; in the data active = inhibition above about 44%;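 also: cells cotransfected with StAR promoter reporter and SF1 expression vector; 0% = vehicle on cells with receptor and 100% = vehicle on cells lacking receptor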); conditions: cell-based SF1 luciferase reporter, at 3.6 µM, active compounds read high
# [10] = compounds suppressing VP16-driven luciferase signal – cell-based, luminescence, high throughput, counter-screen for LRH-1 inverse agonist project (AID 651615; in the data active = inhibition above about 33%); conditions: Gal4-VP16 luciferase reporter cells, at 3.6 µM, active compounds read high
# Chain of Steroidogenic factor 1 (Homo sapiens) (Q13285 whole entry, looked up, the tested form may be a part): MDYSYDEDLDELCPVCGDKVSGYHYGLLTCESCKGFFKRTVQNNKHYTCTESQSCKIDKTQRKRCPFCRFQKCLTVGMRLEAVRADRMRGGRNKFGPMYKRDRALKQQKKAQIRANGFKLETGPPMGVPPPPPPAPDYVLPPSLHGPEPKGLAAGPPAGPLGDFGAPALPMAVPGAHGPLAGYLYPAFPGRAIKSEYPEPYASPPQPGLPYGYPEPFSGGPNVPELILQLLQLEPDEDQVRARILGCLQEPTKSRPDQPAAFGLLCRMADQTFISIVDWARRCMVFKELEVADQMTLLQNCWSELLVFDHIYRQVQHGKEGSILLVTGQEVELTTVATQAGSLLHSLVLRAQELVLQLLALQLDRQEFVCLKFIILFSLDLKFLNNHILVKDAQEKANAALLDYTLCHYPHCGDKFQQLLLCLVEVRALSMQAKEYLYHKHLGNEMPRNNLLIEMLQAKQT
# Chain of Nuclear receptor coactivator 1 (Homo sapiens) (Q15788 whole entry, looked up, the tested form may be a part): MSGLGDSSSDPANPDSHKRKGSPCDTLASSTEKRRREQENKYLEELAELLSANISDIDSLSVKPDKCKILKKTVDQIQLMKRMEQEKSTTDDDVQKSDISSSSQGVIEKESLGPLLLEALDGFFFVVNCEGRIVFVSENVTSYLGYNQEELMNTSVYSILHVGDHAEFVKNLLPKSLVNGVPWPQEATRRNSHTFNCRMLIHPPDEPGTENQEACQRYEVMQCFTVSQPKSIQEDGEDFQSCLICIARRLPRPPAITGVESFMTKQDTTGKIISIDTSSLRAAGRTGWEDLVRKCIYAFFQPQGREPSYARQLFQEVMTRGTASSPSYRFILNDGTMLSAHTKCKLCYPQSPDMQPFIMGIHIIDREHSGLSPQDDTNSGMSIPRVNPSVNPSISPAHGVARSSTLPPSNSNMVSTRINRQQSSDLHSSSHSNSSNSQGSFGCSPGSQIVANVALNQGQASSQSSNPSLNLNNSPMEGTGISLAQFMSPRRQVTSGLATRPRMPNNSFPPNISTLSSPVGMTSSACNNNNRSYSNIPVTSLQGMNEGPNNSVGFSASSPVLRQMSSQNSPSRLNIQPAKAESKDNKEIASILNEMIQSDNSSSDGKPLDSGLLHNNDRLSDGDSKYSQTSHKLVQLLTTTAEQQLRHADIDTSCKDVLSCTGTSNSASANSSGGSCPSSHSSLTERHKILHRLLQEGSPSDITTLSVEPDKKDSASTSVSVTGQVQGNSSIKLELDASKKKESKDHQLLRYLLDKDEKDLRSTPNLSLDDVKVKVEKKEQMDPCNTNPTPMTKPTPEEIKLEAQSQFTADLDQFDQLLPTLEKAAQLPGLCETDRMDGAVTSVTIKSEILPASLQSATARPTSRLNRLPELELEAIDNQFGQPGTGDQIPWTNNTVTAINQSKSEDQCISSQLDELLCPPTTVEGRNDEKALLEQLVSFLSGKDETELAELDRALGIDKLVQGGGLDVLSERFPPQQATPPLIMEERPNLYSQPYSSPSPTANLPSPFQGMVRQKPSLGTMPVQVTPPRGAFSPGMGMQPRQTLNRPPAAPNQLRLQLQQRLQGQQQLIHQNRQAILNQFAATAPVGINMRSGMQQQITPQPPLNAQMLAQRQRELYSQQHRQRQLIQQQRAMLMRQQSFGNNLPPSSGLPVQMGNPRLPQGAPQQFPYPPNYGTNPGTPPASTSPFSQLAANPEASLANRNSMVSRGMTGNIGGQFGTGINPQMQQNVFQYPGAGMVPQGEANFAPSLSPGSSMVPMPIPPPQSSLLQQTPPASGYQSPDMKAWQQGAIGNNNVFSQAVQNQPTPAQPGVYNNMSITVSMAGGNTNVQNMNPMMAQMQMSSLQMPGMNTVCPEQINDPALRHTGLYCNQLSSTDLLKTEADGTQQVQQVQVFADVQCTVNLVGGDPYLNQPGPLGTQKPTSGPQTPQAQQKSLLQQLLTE
# Chain of Nuclear receptor subfamily 5 group A member 2 (Homo sapiens) (O00482 whole entry, looked up): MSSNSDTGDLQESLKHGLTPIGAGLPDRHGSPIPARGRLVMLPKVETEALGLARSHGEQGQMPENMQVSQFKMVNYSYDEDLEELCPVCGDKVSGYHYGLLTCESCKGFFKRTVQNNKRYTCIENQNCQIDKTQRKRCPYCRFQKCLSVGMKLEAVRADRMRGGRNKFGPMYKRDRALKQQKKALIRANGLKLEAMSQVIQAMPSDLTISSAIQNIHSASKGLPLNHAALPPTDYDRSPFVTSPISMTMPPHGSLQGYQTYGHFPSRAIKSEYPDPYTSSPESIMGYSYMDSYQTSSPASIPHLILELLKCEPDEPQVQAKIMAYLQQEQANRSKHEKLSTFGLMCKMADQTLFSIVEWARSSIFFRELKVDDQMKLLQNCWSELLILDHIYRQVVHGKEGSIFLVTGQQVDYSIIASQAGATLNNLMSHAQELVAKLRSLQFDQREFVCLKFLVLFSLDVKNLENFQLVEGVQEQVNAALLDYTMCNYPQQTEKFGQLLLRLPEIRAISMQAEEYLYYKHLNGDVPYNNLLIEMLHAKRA
# Chain of COUP transcription factor 2 (Homo sapiens) (P24468 whole entry, looked up): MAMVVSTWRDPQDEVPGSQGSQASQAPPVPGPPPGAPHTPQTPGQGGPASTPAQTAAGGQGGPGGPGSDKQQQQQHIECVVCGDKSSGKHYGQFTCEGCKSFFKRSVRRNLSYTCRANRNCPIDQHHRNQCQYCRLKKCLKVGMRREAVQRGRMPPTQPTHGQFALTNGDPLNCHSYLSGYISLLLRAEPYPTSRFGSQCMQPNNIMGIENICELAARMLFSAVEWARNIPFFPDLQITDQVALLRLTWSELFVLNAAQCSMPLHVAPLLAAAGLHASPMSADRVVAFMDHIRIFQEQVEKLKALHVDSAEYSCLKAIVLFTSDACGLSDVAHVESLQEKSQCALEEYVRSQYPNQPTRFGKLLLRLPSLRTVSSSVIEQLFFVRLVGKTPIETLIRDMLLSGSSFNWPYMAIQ
# Chain of Photoreceptor-specific nuclear receptor (Homo sapiens) (Q9Y5X4 whole entry, looked up): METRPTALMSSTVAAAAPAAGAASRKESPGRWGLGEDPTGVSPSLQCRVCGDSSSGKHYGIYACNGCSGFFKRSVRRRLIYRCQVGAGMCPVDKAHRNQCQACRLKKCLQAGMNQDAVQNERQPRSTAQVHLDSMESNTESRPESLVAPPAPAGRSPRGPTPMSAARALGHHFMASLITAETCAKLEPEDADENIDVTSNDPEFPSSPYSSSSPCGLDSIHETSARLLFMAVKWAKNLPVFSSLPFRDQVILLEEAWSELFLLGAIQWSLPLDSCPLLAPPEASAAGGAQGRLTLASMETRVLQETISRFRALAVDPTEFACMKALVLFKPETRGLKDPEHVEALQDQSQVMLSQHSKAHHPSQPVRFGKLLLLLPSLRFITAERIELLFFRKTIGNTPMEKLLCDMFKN
smiles,measurement,setting,value
O=[N+]([O-])c1ccc(C[n+]2cccc3c4ccccc4ccc32)cc1,inhibition,[1],3.12%
same,inhibition,[2],34.3% (active)
C#Cc1ccc(NC(=O)C2(C)CCN2C(=O)Cc2ccc(-c3ccccc3)cc2)cc1 (centres undefined),inhibition,[1],12.8%
same,inhibition,[2],36.2% (active)
same,inhibition,[3],50.6%
same,inhibition,[4],52.9%
same,inhibition,[5],6.08%
same,inhibition,[6],44.2% (active)
Cc1cc(C)c(CN2CCN(C(=O)Cn3cnc4c(NCc5ccccc5)ncnc43)CC2)c(C)c1,inhibition,[1],-9.2%
same,inhibition,[2],43.4% (active)
same,inhibition,[7],35% (active)
same,inhibition,[8],54.1% (active)
same,inhibition,[9],57.5% (active)
same,inhibition,[10],57.9% (active)
COc1ccc(CC(=O)Nc2cccc(S(=O)(=O)N3CCCCCC3)c2)cc1OC,inhibition,[1],-18.9%
same,inhibition,[2],33% (active)
same,inhibition,[7],20.2%
same,inhibition,[8],65.6% (active)
same,inhibition,[9],53.4% (active)
same,inhibition,[10],49.3% (active)
Cc1ccc(S(=O)(=O)CC2CSc3nc4ccccc4n32)cc1 (centres undefined),inhibition,[1],-13.8%
same,inhibition,[2],33.3% (active)
same,inhibition,[7],22.6%
same,inhibition,[8],65.3% (active)
same,inhibition,[9],54.6% (active)
same,inhibition,[10],50.7% (active)
COc1ccc(C(O)(C(C)C)C(CN2CCOCC2)c2ccc(Cl)cc2)cc1 (centres undefined),inhibition,[1],16.2%
same,inhibition,[2],13.8%
CCCS(=O)(=O)c1c(S(=O)(=O)CCC)c2c(C)cccn2c1C(=O)N/N=C/c1cc(O)cc(O)c1,inhibition,[1],20.8%
same,inhibition,[2],24.6%
CCCCCCCCCCOC(=O)Cn1c(COc2ccccc2C)[n+](C)c2ccccc21,inhibition,[1],-8.25%
same,inhibition,[2],6.65%
same,inhibition,[7],-2.25%
same,inhibition,[8],42.2% (active)
same,inhibition,[9],38.4%
same,inhibition,[10],38.9% (active)
Cc1cccc(-n2ncc3c2CCCC3NC(=O)c2ccncc2)c1C (centres undefined),inhibition,[1],-10.4%
same,inhibition,[2],26.6% (active)
same,inhibition,[7],14.7%
same,inhibition,[8],54.5% (active)
same,inhibition,[9],52.1% (active)
same,inhibition,[10],44% (active)
CN(C(=O)c1cccc(NC(=O)Cc2ccc(NC(=O)C3CCCN(C(=O)CCc4ccccc4)C3)cc2)c1)C1CCCCC1 (centres undefined),inhibition,[1],6.53%
same,inhibition,[2],28% (active)
same,inhibition,[7],24.3%
same,inhibition,[8],49.4% (active)
same,inhibition,[9],48.5% (active)
same,inhibition,[10],45.2% (active)
Cc1ccc(NC(=O)c2cc(=O)c3ccccc3o2)cc1S(=O)(=O)N1CCCCC1,inhibition,[1],-9.96%
same,inhibition,[2],7.05%
CN(C)CCN1C(=O)c2cccc3cc([N+](=O)[O-])cc(c23)C1=O,inhibition,[1],-146%
same,inhibition,[2],47.5% (active)
same,inhibition,[7],67% (active)
same,inhibition,[8],96.7% (active)
same,inhibition,[9],84.4% (active)
same,inhibition,[10],68.2% (active)
CC1(C)CC(N2CCCC2)=CC(=[N+]2CCCC2)C1,inhibition,[1],2.13%
same,inhibition,[2],23.9%
same,inhibition,[7],12%
same,inhibition,[8],62% (active)
same,inhibition,[9],55.2% (active)
same,inhibition,[10],51.4% (active)
CCCCn1c2c(c(=N)c3c1CCC3)CCC2,inhibition,[1],4.17%
same,inhibition,[2],33.1% (active)
same,inhibition,[7],26.5%
same,inhibition,[8],80.5% (active)
same,inhibition,[9],61.9% (active)
same,inhibition,[10],61% (active)
CN(C)CCNc1ccc2nnn3c4ccc(O)cc4c(=O)c1c23,inhibition,[1],0.55%
same,inhibition,[2],50.6% (active)
same,inhibition,[7],47.1% (active)
same,inhibition,[8],71.1% (active)
same,inhibition,[9],71.5% (active)
same,inhibition,[10],75.9% (active)
Cc1ccc(OCCN2CCN(C(=O)CCC(=O)Nc3nnc(CC(C)C)s3)CC2)cc1,inhibition,[1],2.56%
same,inhibition,[2],11.8%
COc1ccccc1NS(=O)(=O)c1cccc(C(=O)NC2CCN(Cc3ccccc3)CC2)c1,inhibition,[1],-19.5%
same,inhibition,[2],26.4% (active)
same,inhibition,[7],26.2%
same,inhibition,[8],60.4% (active)
same,inhibition,[9],65.3% (active)
same,inhibition,[10],48.3% (active)
Cc1cccc(-n2c(CNC(=O)c3ccccc3)nnc2SCC(=O)Nc2nccs2)c1,inhibition,[1],-8.14%
same,inhibition,[2],4.71%
same,inhibition,[7],10.2%
same,inhibition,[8],10.1%
same,inhibition,[9],17.1%
same,inhibition,[10],3.06%
COc1ccc(CNC(=O)c2cccc(S(=O)(=O)N3CCCCC3)c2)cc1OC,inhibition,[1],-20.1%
same,inhibition,[2],30.6% (active)
CCCC(C)NC(=O)C1c2ccccc2Oc2ccccc21 (centres undefined),inhibition,[1],-0.82%
same,inhibition,[2],-7.9%
CCOC(=O)c1cc(C#N)c(N2CCN(C(=O)c3cccc(C(F)(F)F)c3)CC2)nc1C(F)(F)F,inhibition,[1],15.6%
same,inhibition,[2],29.2% (active)
same,inhibition,[7],15.5%
same,inhibition,[8],48.8% (active)
same,inhibition,[9],51.3% (active)
same,inhibition,[10],32.3% (active)
COc1ccc(NC(=O)C2Cc3c(-c4cccc(C(C)=O)c4)ccnc3O2)cc1OC (centres undefined),inhibition,[1],-17.4%
same,inhibition,[2],19.6%
same,inhibition,[7],44% (active)
same,inhibition,[8],59% (active)
same,inhibition,[9],72% (active)
same,inhibition,[10],48.8% (active)
